Experiments:
Details in all cases: concentration: 1 μM, replicates: in singlicate; n = 1
SRPK2 = test system: SRPK2
SRPK3 = test system: SRPK3
STK16 = test system: STK16
STK33 = test system: STK33
STK35 = test system: STK35
STK36 = test system: STK36
STK39 = test system: STK39
SYK = test system: SYK
SgK110 = test system: SgK110
TAK1 = test system: T1, TAK1
T1 construct: gene MAP3K7

TAOK1 = test system: TAOK1
TAOK2 = test system: TAOK2
TAOK3 = test system: TAOK3
TBK1 = test system: TBK1
TEC = test system: TEC
TESK1 = test system: TESK1
TGFBR1 = test system: TGFBR1
TGFBR2 = test system: TGFBR2
TIE1 = test system: TIE1
TIE2 = test system: T2, TIE2
T2 construct: gene TEK
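Further: KINOMEscan kinase panel screen.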

Row | Compound | %Inh (SRPK2) | %Inh (SRPK3) | %Inh (STK16) | %Inh (STK33) | %Inh (STK35) | %Inh (STK36) | %Inh (STK39) | %Inh (SYK) | %Inh (SgK110) | %Inh (TAK1) | %Inh (TAOK1) | %Inh (TAOK2) | %Inh (TAOK3) | %Inh (TBK1) | %Inh (TEC) | %Inh (TESK1) | %Inh (TGFBR1) | %Inh (TGFBR2) | %Inh (TIE1) | %Inh (TIE2)
1 | COc1cccc(C2=C(Nc3cc(Cl)c(O)c(Cl)c3)C(=O)NC2=O)c1 [SB-390767] | 5% | 24% | 11% | 0% | 0% | 0% | 0% | 0% | 0% | 0% | 69% | 0% | 29% | 0% | 1% | 0% | 0% | 30% | 0% | 0%
2 | CC(=O)c1c(C)c2cnc(Nc3ccc(N4CCNCC4)cn3)nc2n(C2CCCC2)c1=O | 0% | 0% | 0% | 0% | 8% | 0% | 0% | 0% | 0% | 28% | 0% | 0% | 0% | 4% | 0% | 12% | 3% | 0% | 0% | 0%
3 | CC(C)c1cc(-c2ccc3c(N)n[nH]c3c2)nc(N)n1 [GSK2250882] | 0% | 29% | 21% | 0% | 0% | 0% | 0% | 0% | 0% | 1% | 0% | 0% | 0% | 13% | 0% | 35% | 0% | 0% | 0% | 0%
4 | CC(=O)c1cccc(NC(=O)NC2CCN(c3ccnc(Nc4ccc(F)cc4)n3)C2)c1 (stereo not drawn) [GSK1379710] | 28% | 0% | 1% | 6% | 1% | 0% | 25% | 29% | 0% | 0% | 2% | 0% | 11% | 18% | 4% | 20% | 38% | 0% | 0% | 0%
5 | Nc1cccc(-c2ccc3c(N)n[nH]c3c2)n1 [GSK2192730] | 0% | 0% | 27% | 0% | 0% | 0% | 1% | 0% | 0% | 43% | 1% | 0% | 0% | 18% | 0% | 13% | 3% | 0% | 0% | 0%
6 | COc1ccc(Nc2nccc(N3CCC(NC(=O)C(C)c4ccc(Cl)cc4)C3)n2)cc1 (stereo not drawn) [GSK1379735] | 0% | 34% | 0% | 0% | 7% | 1% | 13% | 25% | 0% | 0% | 0% | 0% | 0% | 4% | 14% | 3% | 23% | 0% | 35% | 8%
7 | Cl.Cl.Cl.N#Cc1ccc(CCNc2nccc(-c3cccc(CN4CCNCC4)c3)n2)cc1 [GSK2137462] | 0% | 0% | 22% | 100% | 0% | 0% | 0% | 9% | 23% | 4% | 0% | 2% | 0% | 19% | 0% | 11% | 0% | 0% | 2% | 0%
8 | CS(=O)(=O)Cc1ccc(Nc2nccc(-c3c(-c4cccc(NC(=O)C5CCCCC5)c4)nn4ncccc34)n2)cc1 [GSK350559] | 0% | 0% | 12% | 4% | 9% | 81% | 37% | 4% | 0% | 2% | 11% | 0% | 0% | 29% | 29% | 10% | 0% | 0% | 3% | 0%
9 | COc1ccc(CSc2nnc(-c3ccc4nccn4c3)o2)cc1C(F)(F)F | 0% | 16% | 3% | 2% | 16% | 10% | 0% | 0% | 0% | 33% | 22% | 13% | 0% | 10% | 21% | 12% | 14% | 12% | 22% | 0%
10 | CCn1c(-c2c(N)noc2C)nc2cnccc21 [SB-737856] | 0% | 2% | 0% | 0% | 0% | 0% | 6% | 1% | 0% | 0% | 0% | 0% | 0% | 0% | 1% | 54% | 4% | 0% | 0% | 0%
11 | Cc1ccc(-c2nc(Nc3ccncc3)c3ccccc3n2)s1 [GSK189015] | 0% | 18% | 12% | 12% | 18% | 0% | 15% | 5% | 0% | 0% | 0% | 0% | 5% | 7% | 8% | 61% | 6% | 21% | 19% | 12%
12 | Cc1nccc(-c2c(-c3ccc(F)cc3)ncn2CCCN2CCOCC2)n1.Cl [SB-282975] | 0% | 0% | 0% | 14% | 0% | 10% | 28% | 28% | 26% | 26% | 4% | 12% | 0% | 16% | 15% | 37% | 1% | 0% | 0% | 99.9%
13 | Cc1ccc(NC(=O)Nc2ccc(Cl)c(C(F)(F)F)c2)cc1-c1ccc(C(=O)Nc2ccncc2)cc1 [GSK1398470] | 0% | 23% | 0% | 6% | 8% | 37% | 0% | 13% | 0% | 0% | 0% | 0% | 0% | 17% | 8% | 23% | 0% | 7% | 6% | 0%
14 | CNc1nc(-c2ccc3c(N)n[nH]c3c2)cc(N2C[C@@H](C(=O)NC3CCCCC3)OC[C@H]2C)n1 [GSK2375584] | 30% | 0% | 16% | 13% | 0% | 22% | 6% | 26% | 0% | 0% | 0% | 1% | 0% | 28% | 12% | 11% | 20% | 0% | 2% | 0%
15 | CN1c2ccc(-c3ccc(C(N)=O)cc3)cc2-c2[nH]ncc2S1(=O)=O | 8% | 0% | 1% | 0% | 12% | 0% | 3% | 26% | 0% | 31% | 0% | 28% | 0% | 0% | 0% | 19% | 13% | 11% | 0% | 0%
